PubChem BioAssay
Active and inactive are the calls of the source.

Experiments:
[1] = biological target: Albumin (Bos taurus) (UniProt P02769); experiment: compounds binding labelled BSA control protein – biochemical, small-molecule microarray, Alexa647 label, 635/667 nm fluorescence, artefact control for SMM control protein annotation, profiling panel (AID 1118); conditions: BSA-A647 binding, fluorescence 635 nm, higher = more signal;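 note: score merges 667 nm emission intensity and signal-to-noise per printed compound spot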
[2] = probe aXIP binding to arrayed compounds – biochemical, NeuroSMM set, 635/667 nm fluorescence, primary screen (AID 1119); conditions: small-molecule microarray, higher = more signal, called active from +8 up or from −8 down;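 note: probe is the protein aXip251-270 applied at 1 µg/mL to compound-printed slides; binding of probe to printed compounds measured as 667 nm fluorescence plus signal to noise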
[3] = probe aNOTCH3 binding on compound microarray – biochemical, small-molecule microarray, 635/667 nm fluorescence, primary screen (AID 1120); conditions: higher = more signal;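 note: probe is a biotin-tagged antibody raised against NOTCH3 rather than NOTCH3 protein; score merges spot fluorescence near 667 nm with spot signal to noise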
[4] = probe aNOTCH2 binding on compound microarray – biochemical, small-molecule microarray, 635/667 nm fluorescence, primary screen (AID 1121); conditions: higher = more signal;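 note: score merges feature fluorescence read at 667 nm with its signal to noise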
[5] = biological target: Carbonic anhydrase 2 (Homo sapiens) (UniProt P00918); experiment: compounds binding carbonic anhydrase 2 – biochemical, small-molecule microarray, Alexa647-labelled CAII, profiling panel (AID 1122); conditions: CAII-A647 binding fluorescence, higher = more signal
[6] = COS7 lysate on small-molecule microarray, probe aHis, 635 nm (AID 1123); conditions: COS7 cell lysate, fluorescence, higher = more signal;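 note: z-score combines 667nm fluorescence intensity with signal-to-noise per printed compound spot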
[7] = probe aLAP1 signal on lysate-treated microarray – cell lysate, small-molecule microarray, COS7 lysate, primary screen (AID 1124); conditions: probe aLAP1, fluorescence, higher = more signal;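 note: lysate comes from COS7 cells expressing LAP1 and is applied at 0.3 µg/mL; score merges spot fluorescence near 667 nm with signal-to-noise over triplicate slides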
[8] = test system: Sam68 (KHDRBS1); experiment: compounds binding KHDRBS1 protein – biochemical, small-molecule microarray, 635 nm fluorescence, primary screen (AID 1125); conditions: higher = more signal;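 note: score merges 667 nm channel intensity with signal to noise over triplicate slides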
[9] = test system: Chordin-like protein 2 (CHRDL2); experiment: compounds binding chordin-like 2 – biochemical, small-molecule microarray, 635 nm fluorescence, primary screen (AID 1126); conditions: fluorescence 635 nm, higher = more signal;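 note: printed compound slides probed with Chrdl2 protein at 4 µg/mL for 1 h at 4 C; score merges 667 nm emission intensity with signal to noise over three replicate slides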
[10] = biological target: Concanavalin-A (Canavalia ensiformis) (UniProt P02866); experiment: compounds binding concanavalin A lectin – biochemical, small-molecule microarray, Alexa647 label, 635 nm, artefact control for SMM control protein annotation, primary screen (AID 1127); conditions: ConA-A647 binding fluorescence, higher = more signal;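 note: z combines 667 nm emission intensity with signal-to-noise across three replicate slides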
[11] = compounds binding Alexa647 anti-His antibody – biochemical, small-molecule microarray, 635 nm fluorescence, artefact control for SMM control protein annotation, primary screen (AID 1128); conditions: higher = more signal;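 note: score merges feature fluorescence with signal-to-noise for each printed compound spot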
[12] = test system: Human papillomavirus type 1a E7 protein (residues 1-88); experiment: HPV1a E7 small-molecule binders, primary screen, biochemical, small-molecule microarray, residues 1-88, 635 nm (AID 1129); conditions: small-molecule microarray binding, fluorescence 635 nm; higher = more signal
[13] = biological target: Focal adhesion kinase 1 (Homo sapiens) (UniProt Q05397); experiment: PTK2 protein binding on printed compound slides – biochemical, small-molecule microarray, 635/667 nm fluorescence, BSA, DTT, primary screen (AID 1130); conditions: 635 nm fluorescence, higher = more signal;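 note: composite of spot emission at 667 nm and signal to noise over triplicate slides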
[14] = test system: Fibrinogen (Alexa647-labelled); experiment: Alexa647-fibrinogen binding to printed small molecules – biochemical, small-molecule microarray, 635/667 nm fluorescence, artefact control for SMM control-protein annotation, profiling panel (AID 1131); conditions: fibrinogen-A647 binding fluorescence, higher = more signal;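 note: z-score merges 667 nm fluorescence with per-spot signal-to-noise over triplicate slides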
[15] = biological target: Follistatin (Homo sapiens) (UniProt P19883); experiment: FST protein binding to printed compounds – biochemical, small-molecule microarray, 635/667 nm fluorescence, primary screen (AID 1132); conditions: 635 nm fluorescence, higher = more signal
[16] = biological target: Fibroblast growth factor 2 (Homo sapiens) (UniProt P09038); experiment: basic fibroblast growth factor binding to printed compounds – biochemical, small-molecule microarray, 635/667 nm fluorescence, primary screen (AID 1133); conditions: FGF2, fluorescence 635/667, higher = more signal
[17] = JC-1 mitochondrial potential readout, lung cancer cells – cell-based, A549, JC-1 fluorescence, basal, 24 h, 100 nL, profiling panel (AID 1138); conditions: higher = more signal;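 note: A549 lung adenocarcinoma cells under basal conditions with no added stimulus; test concentration not given here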
[18] = test system: Lefty1; experiment: Lefty1 protein binding to printed compounds – biochemical, small-molecule microarray, 635/667 nm fluorescence, primary screen (AID 1139); conditions: fluorescence 635/667, higher = more signal
[19] = test system: wheat germ agglutinin (Triticum aestivum), Alexa647-labelled; experiment: Alexa647-WGA lectin binding to printed small molecules – biochemical, small-molecule microarray, 635/667 nm fluorescence, artefact control for SMM control-protein annotation, profiling panel (AID 1140); conditions: WGA-A647 binding, 635 nm fluorescence, higher = more signal;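 note: score merges 667 nm feature emission with signal to noise over triplicate slides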
[20] = biological target: Luciferin 4-monooxygenase (Photinus pyralis) (UniProt P08659); experiment: inhibition of purified Photinus pyralis luciferase – biochemical, luminescence, purified enzyme, 2006 set, primary screen (AID 1141); conditions: purified firefly luciferase, SteadyGlo luminescence, 30 min; higher = more signal, called active from +8 up or from −8 down;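 note: cell-free assay with purified firefly luciferase at 100 ng per well in PBS; test concentration not given here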
Sequence of Luciferin 4-monooxygenase (Photinus pyralis) (P08659 whole entry, looked up): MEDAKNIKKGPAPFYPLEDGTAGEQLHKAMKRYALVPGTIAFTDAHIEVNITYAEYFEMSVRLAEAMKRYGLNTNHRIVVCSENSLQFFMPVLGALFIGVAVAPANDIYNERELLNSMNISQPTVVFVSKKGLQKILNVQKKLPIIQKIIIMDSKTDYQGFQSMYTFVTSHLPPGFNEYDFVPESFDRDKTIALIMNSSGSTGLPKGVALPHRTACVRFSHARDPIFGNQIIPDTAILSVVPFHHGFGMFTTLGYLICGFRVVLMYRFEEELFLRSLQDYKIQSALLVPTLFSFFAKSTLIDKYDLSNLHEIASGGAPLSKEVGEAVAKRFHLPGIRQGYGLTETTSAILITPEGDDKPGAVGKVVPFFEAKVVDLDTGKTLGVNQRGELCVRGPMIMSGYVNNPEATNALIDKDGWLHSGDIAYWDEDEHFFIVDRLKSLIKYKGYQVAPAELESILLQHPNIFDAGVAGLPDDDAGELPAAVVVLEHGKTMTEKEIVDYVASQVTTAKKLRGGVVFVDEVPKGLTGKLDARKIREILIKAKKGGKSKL

Sequence of Concanavalin-A (Canavalia ensiformis) (P02866 whole entry, looked up): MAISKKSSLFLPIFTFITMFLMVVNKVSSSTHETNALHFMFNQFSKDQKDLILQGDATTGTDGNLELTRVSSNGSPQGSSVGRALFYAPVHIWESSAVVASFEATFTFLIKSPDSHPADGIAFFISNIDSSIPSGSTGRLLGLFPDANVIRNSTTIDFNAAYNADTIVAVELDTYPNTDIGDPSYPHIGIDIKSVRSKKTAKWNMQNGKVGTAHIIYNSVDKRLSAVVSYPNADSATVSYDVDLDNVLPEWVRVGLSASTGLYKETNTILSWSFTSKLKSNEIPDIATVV
Sequence of Albumin (Bos taurus) (P02769 whole entry, looked up): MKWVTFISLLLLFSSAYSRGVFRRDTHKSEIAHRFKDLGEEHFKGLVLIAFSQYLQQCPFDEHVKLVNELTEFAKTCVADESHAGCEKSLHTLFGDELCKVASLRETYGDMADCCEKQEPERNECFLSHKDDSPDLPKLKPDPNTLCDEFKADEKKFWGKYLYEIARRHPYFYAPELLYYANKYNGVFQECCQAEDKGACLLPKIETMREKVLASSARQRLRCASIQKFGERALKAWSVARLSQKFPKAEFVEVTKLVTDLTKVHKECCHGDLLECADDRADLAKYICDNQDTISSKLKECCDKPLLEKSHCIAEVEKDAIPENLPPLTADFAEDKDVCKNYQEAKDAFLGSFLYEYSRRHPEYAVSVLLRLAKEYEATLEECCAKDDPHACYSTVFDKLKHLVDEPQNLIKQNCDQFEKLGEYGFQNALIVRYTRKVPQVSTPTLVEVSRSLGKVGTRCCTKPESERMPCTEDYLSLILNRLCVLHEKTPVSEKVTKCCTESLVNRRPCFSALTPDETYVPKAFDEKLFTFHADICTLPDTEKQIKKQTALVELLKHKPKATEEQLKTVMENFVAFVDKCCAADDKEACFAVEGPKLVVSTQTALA
Sequence of Fibroblast growth factor 2 (Homo sapiens) (P09038 whole entry, looked up): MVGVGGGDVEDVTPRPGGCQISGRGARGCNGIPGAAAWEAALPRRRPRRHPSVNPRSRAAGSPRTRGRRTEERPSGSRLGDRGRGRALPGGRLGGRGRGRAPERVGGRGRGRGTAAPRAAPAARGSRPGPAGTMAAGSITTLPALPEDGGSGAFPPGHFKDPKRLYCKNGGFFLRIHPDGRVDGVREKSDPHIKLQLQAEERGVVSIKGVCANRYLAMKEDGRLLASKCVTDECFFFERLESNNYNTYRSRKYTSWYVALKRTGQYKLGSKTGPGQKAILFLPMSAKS
Sequence of Follistatin (Homo sapiens) (P19883 whole entry, looked up): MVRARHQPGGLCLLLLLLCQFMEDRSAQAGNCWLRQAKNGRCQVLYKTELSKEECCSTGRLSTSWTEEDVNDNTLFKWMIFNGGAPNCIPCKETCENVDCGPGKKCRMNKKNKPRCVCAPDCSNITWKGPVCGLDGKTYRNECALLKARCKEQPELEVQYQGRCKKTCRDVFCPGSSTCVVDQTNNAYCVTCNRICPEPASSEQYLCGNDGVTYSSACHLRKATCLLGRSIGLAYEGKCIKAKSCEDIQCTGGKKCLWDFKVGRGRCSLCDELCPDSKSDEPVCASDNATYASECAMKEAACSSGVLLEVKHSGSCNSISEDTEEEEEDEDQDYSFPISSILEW
Sequence of Focal adhesion kinase 1 (Homo sapiens) (Q05397 whole entry, looked up): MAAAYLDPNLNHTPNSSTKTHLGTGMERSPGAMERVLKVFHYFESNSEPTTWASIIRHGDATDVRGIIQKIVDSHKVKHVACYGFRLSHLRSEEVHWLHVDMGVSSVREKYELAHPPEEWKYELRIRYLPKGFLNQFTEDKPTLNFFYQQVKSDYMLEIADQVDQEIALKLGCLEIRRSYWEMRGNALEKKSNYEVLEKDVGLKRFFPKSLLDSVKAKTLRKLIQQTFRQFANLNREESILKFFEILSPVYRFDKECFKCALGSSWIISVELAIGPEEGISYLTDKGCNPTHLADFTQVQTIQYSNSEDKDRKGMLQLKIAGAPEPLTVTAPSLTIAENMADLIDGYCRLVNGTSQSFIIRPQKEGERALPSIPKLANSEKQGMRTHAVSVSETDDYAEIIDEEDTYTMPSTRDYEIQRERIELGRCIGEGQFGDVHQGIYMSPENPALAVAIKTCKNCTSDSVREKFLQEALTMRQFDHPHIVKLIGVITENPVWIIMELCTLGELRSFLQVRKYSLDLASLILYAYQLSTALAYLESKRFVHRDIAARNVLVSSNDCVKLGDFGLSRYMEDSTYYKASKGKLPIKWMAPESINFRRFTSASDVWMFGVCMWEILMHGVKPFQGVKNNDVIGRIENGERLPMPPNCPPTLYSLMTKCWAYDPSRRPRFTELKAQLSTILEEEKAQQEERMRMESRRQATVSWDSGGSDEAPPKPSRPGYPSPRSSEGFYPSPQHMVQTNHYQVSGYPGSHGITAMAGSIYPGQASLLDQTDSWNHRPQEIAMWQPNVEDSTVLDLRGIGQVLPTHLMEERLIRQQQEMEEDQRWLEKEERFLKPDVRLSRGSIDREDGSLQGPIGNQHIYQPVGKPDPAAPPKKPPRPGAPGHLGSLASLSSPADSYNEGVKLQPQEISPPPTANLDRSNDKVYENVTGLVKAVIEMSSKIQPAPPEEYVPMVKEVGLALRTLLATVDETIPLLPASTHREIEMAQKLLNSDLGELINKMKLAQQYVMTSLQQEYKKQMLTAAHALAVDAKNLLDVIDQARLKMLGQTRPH

| Compound | composite z-score [1] | composite Z-score [2] | composite z-score [3] | composite z-score [4] | composite z-score [5] | composite z-score [6] | composite z-score [7] | composite z-score [8] | composite z-score [9] | composite z-score [10] | composite z-score [11] | composite z-score [12] | composite z-score [13] | composite z-score [14] | composite z-score [15] | composite z-score [16] | z-score [17] | composite z-score [18] | composite z-score [19] | z-score [20] |
| --- | --- | --- | --- | --- | --- | --- | --- | --- | --- | --- | --- | --- | --- | --- | --- | --- | --- | --- | --- | --- |
| C=C(COC)/C(=C/C[C@H](OC(C)=O)c1ccccc1OCCO)c1cc(C(=O)OC)ccc1OC | 0.524 | 0.131 (inactive) | -0.129 | -0.113 | 0.467 | 1.82 | -0.175 | 0.44 | -0.152 | 0.362 | 0.101 | 0.639 | 0.473 | 0.328 | 1.18 | 0.54 | 0.45 | 0.726 | -0.0912 | -0.419 (inactive) |
| COc1ccc(C(O)C2C=CC3C(=O)N(c4ccccc4)C(=O)C3N2Nc2ccc([N+](=O)[O-])cc2)c2ccccc12 (stereo not given) | 0.941 | 0.372 (inactive) | 0.155 | 0.0702 | 0.575 | 2.5 | 1.44 | 1.3 | 0.308 | 1.22 | 0.57 | 1.25 | 0.846 | 1 | 0.91 | 0.54 | -1.56 | 0.0679 | 1.21 | 1.19 (inactive) |
| NC(=O)N1C(=O)C2C(C1=O)C1C=C(CCCO)C2C(c2ccc(CN3CCCC3)cc2)N1Cc1cc2c(cc1Br)OCO2 (stereo not given) | -0.939 | -0.328 (inactive) | -0.323 | -0.117 | 0.339 | 0.344 | 0.117 | -0.312 | 0.192 | -0.129 | 0.197 | -0.445 | -0.214 | -0.713 | 0.583 | 1.2 | -0.193 | 0.117 | -0.419 | 0.542 (inactive) |
| COC(=O)[C@@]1(Cc2ccc(F)cc2)[C@H]2c3cc(C(=O)N(C)C)n(C)c3C[C@H]2CN1C(=O)c1ccccc1 | 0.637 | 0.343 (inactive) | 0.224 | 0.352 | 0.777 | 1.37 | 0.33 | -0.333 | -0.401 | 0.768 | 2.58 | 0.372 | 0.154 | -0.0862 | -0.524 | 0.263 | 0.239 | -0.795 | 0.229 | 0.053 (inactive) |
| Cc1ccc(S[C@]2(C(=O)NCc3ccccc3)CC(=O)N(Cc3ccccc3C(F)(F)F)[C@@H]2c2ccc(CO)cc2)cc1 | -0.17 | 0.131 (inactive) | -0.413 | 0.0022 | -0.333 | 0.397 | -0.618 | 0.199 | -1.77 | -0.586 | -0.645 | -0.347 | -0.496 | 0.443 | -1.4 | -0.574 | 0.802 | -1.51 | -0.212 | -0.0819 (inactive) |
| CCCCC(O)C1C=CC2C(=O)N(c3ccccc3)C(=O)C2N1Nc1ccc([N+](=O)[O-])cc1 (stereo not given) | 0.894 | 0.312 (inactive) | 0.27 | -0.148 | 0.583 | 2.61 | 0.738 | 1.3 | -0.0818 | 1.02 | 0.709 | 1.24 | 1.16 | 0.992 | 0.825 | -0.458 | -0.52 | 0.264 | 0.68 | 1.89 (inactive) |
| CCCN1C(=O)[C@]2(CCC(=O)OC(C)(C)C)N=C(c3ccc(OCCCO)cc3)O[C@@H]2c2ccccc21 | 0.151 | -0.12 (inactive) | -0.0044 | -0.0732 | 0.2 | 1.42 | 0.651 | 0.8 | 0.405 | 1.03 | 0.144 | 1.01 | 0.497 | 0.496 | 1.49 | 0.714 | 0.719 | 0.37 | 0.0961 | -1.55 (inactive) |
| COc1ccc([Si](C)(C)[C@@H]2[C@@H](CC(=O)N3CCC[C@H]3CO)O[C@]3(C(=O)N(Cc4cccc(N5CCCCC5=O)c4)c4ccccc43)[C@H]2C)cc1 | -0.101 | 1.39 (inactive) | -0.0098 | -0.127 | 0.583 | 1.97 | 0.433 | 1.07 | 0.781 | 1.11 | 2.54 | 1.03 | 0.0576 | 0.641 | 0.767 | 0.473 | 0.218 | 1.23 | 0.307 | -1.86 (inactive) |
| CC(C)C[C@@H]1NC(=O)[C@@H]2C[C@H](C(=O)NCCCCCCNC(=O)CS)[C@H](c3cccc(OCCO)c3)N2C1=O | -0.256 | 0.491 (inactive) | 0.248 | -0.123 | 0.228 | 1.94 | 0.252 | 1.29 | 1.36 | 0.862 | 1.74 | 1.26 | 0.114 | 0.892 | 1.42 | 1.71 | -0.0497 | 1.44 | 0.875 | -0.986 (inactive) |
| C=CCOC(=O)[C@@H]1[C@H]2C(=O)O[C@H](c3ccccc3)[C@H](c3ccccc3)N2[C@H](c2ccc(OCCOC(=O)[C@H]3C[C@H]4C(=O)NCC(=O)N4[C@H]3c3cccc(OCCO)c3)cc2)[C@@]12C(=O)Nc1ccc(I)cc12 | -0.735 | 0.614 (inactive) | -0.006 | -0.06 | 0.636 | 1.96 | 0.397 | 1.3 | 1.02 | 1.19 | 2.5 | 1.19 | 0.919 | 0.438 | 1.38 | 1.64 | -1.09 | 1.34 | 0.734 | -1.06 (inactive) |
| COc1ccc([Si](C)(C)[C@@H]2[C@@H](CC(=O)N3CCC[C@H]3CO)O[C@]3(C(=O)N(Cc4ccc(N5CCOC5=O)cc4)c4ccccc43)[C@H]2C)cc1 | 0.746 | 0.408 (inactive) | -0.0362 | -0.136 | 0.408 | 1.02 | 0.373 | 1.31 | 0.509 | 0.884 | 1.02 | 0.783 | 0.939 | 0.867 | 0.441 | 0.672 | 0.735 | 0.646 | 0.471 | -1.83 (inactive) |
